Reference: the supplement of paper PMC8047044

Each molecule was assayed on Neuro-2a (assay: neurite formation score, plate-normalized to DMSO control mean 5.04 (score (0-8 scale)); higher = more or longer neurites). Conditions: 1 µM.
Procedure: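 Neuro-2a mouse neuroblastoma cells in PLL-coated 96-well plates were pre-treated for 1 h in DMEM(+) with each kinase inhibitor at 1 µM, then switched to serum-free DMEM(-) with inhibitor to induce neurite outgrowth and fixed about 2-3 h later. Three blinded observers scored neurite formation from 0 (no neurites) to 8 (long neurites on almost all cells).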

**Q.** Which neurite formation score does the source give for `C=CC(=O)N1CCC[C@@H](n2nc(-c3ccc(Oc4ccccc4)cc3)c3c(N)ncnc32)C1` here?
**A.** The neurite formation score was 3.24.

**Q.** With `COCCOc1ccc2c(c1)ncn2-c1ccc2cccc(N3CCC(N)CC3)c2n1` as the molecule, how does the neurite formation score read?
**A.** The neurite formation score was 4.88.

**Q.** `CNC(=O)c1ccccc1Nc1cc(Nc2ccc(N3CCOCC3)cc2OC)ncc1C(F)(F)F` was tested. Which neurite formation score did it give?
**A.** Its neurite formation score is 5.02.

**Q.** `Clc1ccc(Nc2nnc(Cc3ccncc3)c3ccccc23)cc1` [Vatalanib] was tested. Which neurite formation score did it give?
**A.** Its neurite formation score is 4.69.

**Q.** How did the neurite formation score turn out when `Cc1c(NC(=O)c2ccc(C(C)(C)C)cc2)cccc1-c1cn(C)c(=O)c(Nc2ccc(C(=O)N3CCOCC3)cc2)n1` was run?
**A.** Its neurite formation score is 5.57.

**Q.** For `Cn1cc(-c2ccc3nnc(Sc4ccc5ncccc5c4)n3n2)cn1`, which neurite formation score is on record?
**A.** The neurite formation score was 4.24.

**Q.** For `COc1cc(Nc2ncc3c(n2)-c2ccc(Cl)cc2C(c2c(F)cccc2OC)=NC3)ccc1C(=O)O` [MLN8237 (Alisertib)], which neurite formation score is on record?
**A.** The neurite formation score was 4.36.

**Q.** With `O=C(NOCC(O)CO)c1cc(Br)c(F)c(F)c1Nc1ccc(I)cc1F` (stereo not given) as the molecule, how does the neurite formation score read?
**A.** Its neurite formation score is 4.57.

**Q.** With `CCn1c2ccccc2c2cc(Nc3ccnc(NCCCN4CCOCC4)n3)ccc21` as the molecule, how does the neurite formation score read?
**A.** The neurite formation score was 3.54.

**Q.** `Cc1cc(CS(=O)(=O)c2ccccc2)cc(OCc2ccc(CN3CCC[C@@H]3CO)cc2)c1` was tested. Which neurite formation score did it give?
**A.** The neurite formation score was 4.69.

**Q.** `CC(C)(C#N)c1ccc(N2C(=O)OCc3cnc4ccc(-c5cnc6ccccc6c5)cc4c32)cc1` was tested. Which neurite formation score did it give?
**A.** The neurite formation score was 3.63.

**Q.** Which neurite formation score does the source give for `CCOc1ccn(-c2ccc(F)cc2)c(=O)c1C(=O)Nc1ccc(Oc2ccnc(N)c2Cl)c(F)c1` here?
**A.** Its neurite formation score is 5.24.

**Q.** For `CN(C)c1nc2c(Br)c(Br)c(Br)c(Br)c2[nH]1`, which neurite formation score is on record?
**A.** The neurite formation score was 5.02.

**Q.** With `Cc1c(CN2CCN(C(=O)[C@H](C)O)CC2)sc2c(N3CCOCC3)nc(-c3cnc(N)nc3)nc12` as the molecule, how does the neurite formation score read?
**A.** The neurite formation score was 4.21.

**Q.** With `CCOc1cc2ncc(C#N)c(Nc3ccc(OCc4ccccn4)c(Cl)c3)c2cc1NC(=O)/C=C/CN(C)C` [Neratinib (HKI-272)] as the molecule, how does the neurite formation score read?
**A.** Its neurite formation score is 3.47.

**Q.** For `O=C1NC(=O)[C@@H](c2cn3c4c(cccc24)CCC3)[C@@H]1c1c[nH]c2ccccc12` [Tivantinib (ARQ 197)], which neurite formation score is on record?
**A.** Its neurite formation score is 0.236.

**Q.** For `CNC(=O)c1cc(Oc2ccc(NC(=O)Nc3cc(C(C)(C)C)nn3-c3ccc4ncccc4c3)c(F)c2)ccn1` [DCC-2036 (Rebastinib)], which neurite formation score is on record?
**A.** Its neurite formation score is 1.29.

**Q.** For `Cc1[nH]c(/C=C2\C(=O)Nc3ccc(S(=O)(=O)Cc4c(Cl)cccc4Cl)cc32)c(C)c1C(=O)N1CCC[C@@H]1CN1CCCC1`, which neurite formation score is on record?
**A.** Its neurite formation score is 3.91.

**Q.** With `O=C1Nc2ccc(I)cc2/C1=C/c1cc(Br)c(O)c(Br)c1` as the molecule, how does the neurite formation score read?
**A.** The neurite formation score was 3.29.

**Q.** How did the neurite formation score turn out when `S=C(NCc1ccc2c(c1)OCO2)N1CCN(c2ncnc3c2oc2ccccc23)CC1` [Amuvatinib (MP-470, HPK 56)] was run?
**A.** The neurite formation score was 4.69.

**Q.** How did the neurite formation score turn out when `CC1(C)CNc2cc(NC(=O)c3cccnc3NCc3ccncc3)ccc21` [Motesanib Diphosphate (AMG-706)] was run?
**A.** Its neurite formation score is 4.36.

**Q.** Which neurite formation score does the source give for `CCCCCCCCCCCCCCCCOP(=O)([O-])OCC[N+](C)(C)C` [Miltefosine] here?
**A.** Its neurite formation score is 5.63.

**Q.** How did the neurite formation score turn out when `COc1cc2/c(=N/c3ccc(Br)cc3F)nc[nH]c2cc1OCC1CCN(C)CC1` [Vandetanib (ZD6474)] was run?
**A.** Its neurite formation score is 4.8.

**Q.** With `O=C1NC(=O)C(c2ccccc2[N+](=O)[O-])=C1Nc1ccc(O)c(Cl)c1` as the molecule, how does the neurite formation score read?
**A.** Its neurite formation score is 3.9.

**Q.** For `CCN(CC)CCCC(C)Nc1ccnc2cc(Cl)ccc12` (stereo not given) [Chloroquine diphosphate], which neurite formation score is on record?
**A.** The neurite formation score was 4.96.

**Q.** Which neurite formation score does the source give for `NC(=O)c1ccc(N(C(N)=O)c2c(F)cccc2F)nc1-c1ccc(F)cc1F` here?
**A.** Its neurite formation score is 4.63.

**Q.** With `O=c1cc(N2CCOCC2)oc2c(-c3cccc4c3sc3ccccc34)cccc12` as the molecule, how does the neurite formation score read?
**A.** The neurite formation score was 2.9.

**Q.** `C[C@@H]1COCCN1c1cc(C2(S(C)(=O)=O)CC2)nc(-c2cccc3[nH]ccc23)n1` was tested. Which neurite formation score did it give?
**A.** The neurite formation score was 4.57.

**Q.** With `COc1nccc(-c2c(-c3ccc(F)cc3)ncn2C2CCC(O)CC2)n1` (stereo not given) as the molecule, how does the neurite formation score read?
**A.** Its neurite formation score is 5.36.

**Q.** Which neurite formation score does the source give for `CN(C)C1CCN(C(=O)c2ccc(NC(=O)Nc3ccc(-c4nc(N5CCOCC5)nc(N5CCOCC5)n4)cc3)cc2)CC1` here?
**A.** Its neurite formation score is 4.14.

**Q.** How did the neurite formation score turn out when `CCCCOc1c(C(=O)c2c(F)cc(C)cc2F)c[nH]c2nncc1-2` was run?
**A.** Its neurite formation score is 5.29.

**Q.** For `Nc1nccc(Oc2ccc(NC(=O)c3c[nH]cc(-c4ccc(F)cc4)c3=O)cc2F)c1Cl`, which neurite formation score is on record?
**A.** Its neurite formation score is 3.96.

**Q.** For `CCCCCCCCCCCCCCCCCCOP(=O)([O-])OC1CC[N+](C)(C)CC1` [Perifosine], which neurite formation score is on record?
**A.** Its neurite formation score is 4.57.

**Q.** With `CCN1CCN(Cc2ccc(NC(=O)Nc3ccc(Oc4cc(NC)ncn4)cc3)cc2C(F)(F)F)CC1` as the molecule, how does the neurite formation score read?
**A.** The neurite formation score was 4.57.

**Q.** `Cc1ccc2c(Nc3ccc(Cl)cc3)nccc2c1Nc1ncccc1-c1ncnc2nc[nH]c12` [B-Raf inhibitor 1] was tested. Which neurite formation score did it give?
**A.** The neurite formation score was 2.47.

**Q.** With `CNC(=O)c1ccc(-c2cnc3ncc(Cc4ccc5ncccc5c4)n3n2)cc1F` as the molecule, how does the neurite formation score read?
**A.** The neurite formation score was 5.14.

**Q.** For `CN1CCN(c2ccc3nc(-c4c(N)c5c(F)cccc5[nH]c4=O)[nH]c3c2)CC1` [Dovitinib Dilactic acid], which neurite formation score is on record?
**A.** Its neurite formation score is 4.96.

**Q.** For `C[S+]([O-])c1ccc(-c2nc(-c3ccc(F)cc3)c(-c3ccncc3)[nH]2)cc1` (stereo not given), which neurite formation score is on record?
**A.** Its neurite formation score is 4.57.

**Q.** `CCN1C(=CC(C)=O)Sc2ccc(OC)cc21` was tested. Which neurite formation score did it give?
**A.** The neurite formation score was 4.96.

**Q.** Which neurite formation score does the source give for `CC(C)n1nc(-c2cc3cc(O)ccc3[nH]2)c2c(N)ncnc21` here?
**A.** Its neurite formation score is 3.47.
